High-throughput results from PubChem BioAssay.
Pin1 inhibitor: human Pin1 inhibition; AID 504891; Pin1 FP peptide displacement, HiFluor488, 10 min; Q13526; 390,000 compounds, 0.009% hits; Potency, µM (highest dose often 115 µM), for inactives: at the top dose activity, negative = inhibition, hits mostly inhibitors; active = well fitted inhibition curve with a large enough effect in the polarisation, with a control signal flat, not every such curve was filed as active; inconclusive = small, poorly fitted or top-dose-only effect, or effect the other way, or a change in a side signal; inactive = no such curve, though single readings can be large or run the other way; the % refers to the polarisation; also: potency is read from the fitted curve at half-maximal effect; % is scaled to controls: 0 for no effect and ±100 for the full control effect
Target sequence (Q13526 whole entry, looked up): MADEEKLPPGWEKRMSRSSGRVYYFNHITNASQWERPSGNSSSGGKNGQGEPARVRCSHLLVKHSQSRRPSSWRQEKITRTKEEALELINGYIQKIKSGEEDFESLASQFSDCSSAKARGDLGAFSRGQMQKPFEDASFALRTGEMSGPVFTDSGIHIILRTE
Akt phos inh: blocks phosphorylation of Akt; Neuro2A IGF-stimulated pAkt S473 HTRF, 20 min; stronger effect = lower value; activity change, % for hits at 50 µM; 360,000 compounds, 0.32% hits; AID 651550; in the data active = activity change below about -80%; inconclusive = mostly about -51% to -80%; also: % is scaled to controls: 0 for no effect and ±100 for the full control effect
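Single-point screen (50 µM final compound) in Neuro2A cells stimulated 20 min with 6 nM IGF at 37 deg C. After lysis, Ser473-phosphorylated Akt read by HTRF (ex 330 nm, em 615/665 nm) as the 665/615 ratio.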
rTrxR1 inhibitor: inhibitors of rat thioredoxin reductase 1 | O89049 | recombinant rTrxR1, NADPH fluorescence consumption, selenite substrate | Potency, µM (top dose mostly 114 µM), for inactives: top-dose activity change, negative = inhibition, hits mostly inhibitors | 390,000 compounds, 1% hits; also: potency is read from the fitted curve at half-maximal effect; % is scaled to controls: 0 for no effect and ±100 for the full control effect; nearly all actives have a fitted effect of over 65% in size
Target sequence (O89049 whole entry, looked up): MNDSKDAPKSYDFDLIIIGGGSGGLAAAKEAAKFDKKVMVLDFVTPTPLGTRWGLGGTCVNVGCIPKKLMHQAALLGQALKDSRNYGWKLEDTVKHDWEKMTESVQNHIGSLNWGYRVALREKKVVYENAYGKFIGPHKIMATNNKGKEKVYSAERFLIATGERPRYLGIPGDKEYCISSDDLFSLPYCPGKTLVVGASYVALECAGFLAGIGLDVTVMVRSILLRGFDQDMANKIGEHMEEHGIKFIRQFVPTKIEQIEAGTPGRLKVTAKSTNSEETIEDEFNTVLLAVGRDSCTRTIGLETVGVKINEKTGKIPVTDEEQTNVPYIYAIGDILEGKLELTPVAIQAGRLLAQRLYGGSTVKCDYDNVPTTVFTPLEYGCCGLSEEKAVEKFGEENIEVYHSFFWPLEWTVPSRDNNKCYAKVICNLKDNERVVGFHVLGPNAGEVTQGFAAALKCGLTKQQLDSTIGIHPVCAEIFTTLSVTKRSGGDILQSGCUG
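Rat TrxR1 (90 nM in the dispensed reagent) was pre-reduced with 400 uM NADPH for 5 min at room temperature, then incubated with compound for 15 min. After 400 uM selenite was added, NADPH fluorescence (Ex 340/Em 450 nm) was followed for 8 min.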
AT treatment: potential ataxia-telangiectasia treatment | F2112 A-T fibroblasts, KAP-1 phosphorylation AlphaLISA; neocarzinostatin DNA damage 30 min before lysis | 320,000 compounds, 0.19% hits | Potency, µM (doses to about 57.5 µM), for inactives: at the top dose activation, most hits filed as activators; also: potency is read from the fitted curve at half-maximal effect; % of control where 0% means no effect; nearly all actives have a fitted effect of over 45% in size
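ATM-like activity read as KAP-1 phosphorylation via AlphaLISA donor/acceptor antibody pairs after lysis and 6 hr at 25C. Cells were ATM-null patient fibroblasts (F2112, hTERT), dosed 60 min, then exposed to the DSB inducer NCS for 30 min.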
N370S GC mod: inhibitors or activators of N370S glucocerebrosidase for Gaucher disease; AID 2101; 330,000 compounds, 0.092% hits; P04062; N370S GC spleen homogenate, 4MU-glucoside fluorescence; Potency, µM (top dose mostly 59.4 µM), for the others: at the top dose activity change, negative = inhibition, usual class: inhibitors;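 also: potency is read from the fitted curve at half-maximal effect; 0% = full enzyme activity and -100% = no enzyme basal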
TrxR1 substrate: is turned over as a substrate by rat TrxR1. Potency, µM (top dose mostly 114 µM), for the others: at the highest dose activity change, negative = substrate turnover. O89049. purified TrxR1 substrate turnover, NADPH consumption readout. 390,000 compounds, 0.01% hits; also: potency is read from the fitted curve at half-maximal effect; % is scaled to controls: 0 for no effect and ±100 for the full control effect; nearly all actives have a fitted effect of over 50% in size
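Rat TrxR1, dispensed at 90 nM, was prereduced with 400 uM NADPH (final) for 5 min at ~22 deg C, then incubated with compound 15 min before 400 uM selenite. A first-read NADPH fluorescence drop versus no-compound background flagged substrates.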
Starred values were filed as active, the others as inactive; i = inactive; ? = inconclusive; · = no result shown; ! = a repeat was not active; [ ] = another dose, or the depositor's remark. Only some compounds are listed: those with a hit (about 1.4% of all), similar ones and a draw of the others. Unless noted, calls follow the shape of the dose curve; as a rule, active = well fitted curve in the direction sought with a large enough effect; inconclusive = small, poorly fitted or top-dose-only effect, or another doubt; inactive = no such curve, though single readings can be large; an effect the other way counts as inactive or inconclusive.

SMILES	Pin1 inhibitor	Akt phos inh	rTrxR1 inhibitor	AT treatment	N370S GC mod	TrxR1 substrate
COC(=O)c1ccc([C@@H]2Nc3c(OC)ccc(C)c3[C@@H]3C=CC[C@@H]32)cc1	-19%	·	56µM*	·	·	0%
FC(F)(F)c1cccc(Nc2c3c(nc4ccc(Cl)cc24)CCC3)c1	-8%	·	0%	·	·	-1%
CC(N=Cc1cccc(O)c1O)c1ccccc1 (stereo not given)	·	i	40µM*	-9%	2%	-12%
Cc1ccc(C2=Nc3ccccc3N=C(c3ccco3)C2)c(O)c1	9%	-125%*	1%	4%	9%	-1%
Oc1ccc(NCc2ccccc2OCc2ccccc2)cc1	?	i	?	0%	?	0%
COc1ccc(NC(=O)CCc2c(C)nc3nc(C)nn3c2C)cc1	-3%	-118%*	7%	-2%	-4%	-1%
COc1cc(/C=C/c2nc3ccccc3nc2/C=C/c2cc(OC)c(OC)c(OC)c2)cc(OC)c1OC	·	·	2%	·	·	3%[0.0914 µM]
O=c1[nH]c2ccc(NCc3ccccc3F)cc2[nH]1	-11%	·	-4%	·	·	-2%
Cc1cc(NC(=O)CCCC(=O)OCC(F)(F)C(F)F)cc(C)c1C(=O)O	-6%	-112%*	5%	0%	7%	5%
CCOc1cc(C)c(Cl)cc1S(=O)(=O)N1CCCC1	-2%	-119%*	11%[57.1 µM]	10%	10%	9%[57.1 µM]
Cc1ccc2[nH]c(=O)c(CN(Cc3cccnc3)Cc3nnnn3CC3CCCO3)cc2c1 (stereo not given)	-1%	i	14%[57.1 µM]	12%	-11%	4%[57.1 µM]
COc1ccc(C(c2c(O)cc(C)n(Cc3ccco3)c2=O)N2CCN(c3ccccc3)CC2)cc1 (stereo not given)	-1%	·	16µM*	·	·	4%[57.1 µM]
CCCCCc1ccc(CC(=O)Nn2c(C)nc3ccccc3c2=O)cc1	3%	i	2%	3%	·	-15%
CCCn1c(CC)nc([N+](=O)[O-])c1S(=O)(=O)c1ccccc1	-1%	i	0.32µM*	11%	-2%	18%
CCC(=O)N1CCc2cc(Br)cc(S(=O)(=O)N3CCN(c4cccc(Cl)c4)CC3)c21	-9%	·	21%	·	·	9%[2.29 µM]
COCCN(C(=O)c1ccco1)C(C(=O)NC1CCCC1)c1cccs1 (stereo not given)	25%	-92%*	-15%	-7%	7%	23%
Cc1cccc(NC(=S)NC(=O)Cc2ccccc2)c1C	?	i	56µM*	-7%	-5%	-14%
NS(=O)(=O)c1ccc(-c2ccc(/C=C3\NC(=S)NC3=O)o2)cc1	?	i	13µM*	-1%	-11%	3%[57.1 µM]
O=C(N/N=C/c1ccc([N+](=O)[O-])cc1)c1ccc(NS(=O)(=O)c2cccs2)cc1	-3%	i	-6%	-6%	·	-12%
Nc1cccc2c1C(=O)N(Cc1cccc(Cl)c1)C2=O	?	i	14%[57.1 µM]	25%	17%	14%[57.1 µM]
Cc1ccc(-c2c(C#N)c(N)nc3c2CCCC3)o1	5%	i	32µM*	16%	10%	13%
O=C1C([N+](=O)[O-])=C(O)c2cccc3cccc1c23	·	·	·	28µM*	4%	·
CCOC(=O)C1C(=O)C(C(=O)OCC)C(c2cccnc2)NC1c1cccnc1 (stereo not given)	-3%	i	3.2µM*	-2%	-11%	22%[57.1 µM]
O=C(Nc1ccc(F)cc1)c1ccc(C(=O)N2CCCC(O)C2)cc1 (stereo not given)	3%	i	10µM*	-12%	-7%	14%[57.1 µM]
COc1ccc(OCCOC(=O)CN2C(=O)NC3(CCCC3)C2=O)cc1	4%	i	-4%	3%	-6%	-2%
SMILES	Pin1 inhibitor	Akt phos inh	rTrxR1 inhibitor	AT treatment	N370S GC mod	TrxR1 substrate
COc1cccc(-c2nn(C)c3sc(C(=O)NCc4ccc(C)o4)cc23)c1	?	i	32µM*	·	?	32%
Cc1ccc(S(=O)(=O)c2nc(S(C)(=O)=O)sc2N2CCC(C)CC2)cc1	0%	i	13µM*	-13%	-4%	5%
CN(C)CCNC(=O)C(c1ccccc1)c1ccccc1	-4%	i	21%	-12%	-15%	0%
Cc1nnsc1S(=O)c1ccc(Cl)cc1 (stereo not given)	?	i	-22%	12%	-13%	-1%
CCCCN(CCCC)c1ccc(/C=C/c2ccnc3ccccc23)cc1	·	·	32%	·	·	-2%
Cc1cc(Sc2nnc(/N=C/N(C)C)s2)c2ccccc2n1	7%	i	2.5µM*	27%	3%	-3%
CC(C)CN(CC(C)C)C(=O)c1cc2c(=O)n3ccccc3nc2s1	-2%	i	2%[57.1 µM]	13µM*	?	32%[57.1 µM]
Cc1cccc(NC(=S)NC(=O)/C=C/c2ccco2)c1	2%	i	22µM*	-5%	1%	4%
N#Cc1cn(CCOc2ccc(F)cc2)c2ccccc12	-4%	-117%*	24%	5%	22%	3%
CN1CCN(C(=O)C2=C[C@@H](c3ccc(C(F)(F)F)cc3)C[C@@H](OCc3ccc(CO)cc3)O2)CC1	1%	i	2%	-14%	-27%	5%
COc1cccc(-c2nn(C)c3sc(C(=O)NCc4ccc(OC)cc4OC)cc23)c1	14%	·	45%	·	·	25%
Cc1cc(C)c2cc(C#N)c(SCC(=O)NCc3ccco3)nc2c1	?	i	56µM*	-5%	6%	1%
COc1ccc(N2C(=O)c3ccccc3NC2c2ccc(OC)c(CSc3ccccn3)c2)cc1 (stereo not given)	0%	-92%*	92%	9%	8%	143%
CN(C)c1ccc(/C=C/c2ccnc3cc(Cl)ccc23)cc1	·	·	-11%	·	·	-3%[0.0914 µM]
CC(=C\c1ccccc1)/C=C1/SC(=O)N(CCCC(=O)Nc2ccc(C(=O)O)cc2)C1=O	-1%	i	-7%[57.1 µM]	2%	-5%	-8%[57.1 µM]
CSc1oc(-c2ccc(F)cc2)nc1S(=O)(=O)c1ccc(F)cc1	-14%	i	21%[57.1 µM]	8%	3%	3%[57.1 µM]
CCCn1nc([N+](=O)[O-])c(C(C#N)c2nc3ccccc3s2)c(Cl)c1=O (stereo not given)	?	i	1.6µM*	-3%	·	0%
Cc1ccc(S(=O)(=O)c2cc(O)ccc2O)cc1C	4%	i	?	3%	7%	-1%
O=C(Nc1cccc(Cl)c1)c1csc(-c2ccccc2)n1	5%	i	6%	32µM*	16%	-4%
COc1ccc2c(c1)CC(C(=O)N1CCC(C(N)=O)CC1)CO2 (stereo not given)	-8%	·	5%[57.1 µM]	·	·	2%[57.1 µM]
Cc1ccc(CN(C)C(=O)C2CCCN2C(=O)c2cccs2)o1 (stereo not given)	2%	i	10µM*	2%	12%	9%
O=C(N/C(C(=O)N1CCOCC1)=C(\Sc1ncccn1)c1ccccc1)c1ccccc1	2%	i	50µM*	0%	-2%	-4%
Cc1sc(C(C2C(=O)CC(C)(C)CC2=O)C2C(=O)CC(C)(C)CC2=O)cc1[N+](=O)[O-]	-13%	i	2µM*	-5%	12%	-7%
